Screens from PubChem BioAssay.
Only some compounds are listed: those with a hit (about 3.5% of all), similar ones and a draw of the others.
GPR151 ag: activators of human GPR151, primary screen, cell-based, PathHunter beta-arrestin, luminescence | G-protein coupled receptor 151 (Homo sapiens), Q8TDV0 | PathHunter beta-arrestin GPR151 cells | activation, % at 11.2 µM | 1% of 650,000 active; in the data active means activation above about 4.9%
TEAD-YAP inh: TEAD-YAP interaction inhibition, primary screen, TEAD-YAP interaction inhibitor project, luminescence, HEK-TIYL cells | TEAD-Gal4/YAP UAS-luciferase luminescence | inhibition, % at 9.12 µM | 1.4% of 640,000 active; in the data active means inhibition above about 32%
MITF primary: MITF inhibitors, primary screen, biochemical, AlphaScreen, human; AlphaScreen MITF homodimerization, bead proximity signal; inhibition, % at 2.6 µM; 0.91% of 650,000 active; in the data active means inhibition above about 50%
FBW7 act: FBW7 E3 ligase activators, primary screen, biochemical, AlphaScreen, human; 0.13% of 650,000 active; normalized activity (activation), % at 26.1 µM; AID 1259310, 2017; AlphaScreen FBW7–phospho-cyclin E peptide binding, activator screen; in the data active means normalized activity above about 1.9%;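 further: purified mutant Fbw7 with reduced substrate affinity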
GPR151 confirm: GPR151 activators, triplicate retest, confirmation, cell-based, PathHunter beta-arrestin, luminescence | shares compounds with GPR151 ag | GPR151 PathHunter beta-arrestin cells, 90 min; % of EA-reagent control over plate median | activation, % at 11.2 µM | 6,700 tested, under 10 active;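 active means mean percent activation across replicates above the confirmation screen cutoff of 4.91%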
GPR119 counter: GPR119 activators in beta-arrestin cells, counter-screen for GPR151 activator project, cell-based, PathHunter beta-arrestin, luminescence, triplicate | shares compounds with GPR151 ag | 90 min; 0 = compound-well median, 100 = enzyme-acceptor control | activation, % at 11.2 µM | 0.3% of 6,700 active | AID 1508611, 2020;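 active means mean percent activation in the counterscreen above 29.09%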;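 further: counterscreen on off-target GPR119 to flag nonselective hits from the GPR151 activator screen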
Target sequence (Q8TDV5 whole entry, looked up): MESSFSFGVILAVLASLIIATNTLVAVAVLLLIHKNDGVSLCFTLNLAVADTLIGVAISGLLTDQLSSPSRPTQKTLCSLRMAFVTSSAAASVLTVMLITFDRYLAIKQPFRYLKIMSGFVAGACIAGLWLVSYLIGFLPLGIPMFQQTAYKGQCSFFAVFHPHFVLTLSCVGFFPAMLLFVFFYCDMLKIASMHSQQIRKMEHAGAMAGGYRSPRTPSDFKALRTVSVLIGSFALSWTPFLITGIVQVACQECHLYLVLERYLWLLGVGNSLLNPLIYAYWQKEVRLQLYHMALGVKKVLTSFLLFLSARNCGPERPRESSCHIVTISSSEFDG
Large screens that a line does not name were inactive (follow-up assays come after a bar, where shown).

CN1CCN(/N=C/c2ccc(C(F)(F)F)cc2)CC1	none
CCOC(=O)c1cccc(Nc2nc(-c3ccccc3)nc3ccccc23)c1	GPR151 ag 5.9 | GPR151 confirm inactive | GPR119 counter inactive
CCOC(=O)CCC(=O)Nc1cccc(Cl)c1Cl	GPR151 ag 6.9 | GPR151 confirm inactive | GPR119 counter inactive
Cc1[nH]c(-c2ccc(F)cc2)cc1C(=O)NCCC(C)C	none
CCC1C(=O)NCCN1Cc1ccc2c(c1)CN(Cc1cccc(C)n1)CCO2 (stereo not drawn)	GPR151 ag 5.4 | GPR151 confirm inactive | GPR119 counter inactive
C=CCOc1ccc(CNCCO)cc1OCC	GPR151 ag 7.6 | GPR151 confirm inactive | GPR119 counter inactive
O=[N+]([O-])c1ccc(N2N=C(c3ccccc3)CC2c2ccccc2)cc1 (stereo not drawn)	none
O=C(NN=C1CCCCC1)C(O)(c1ccccc1)c1ccccc1	GPR151 ag 9.9 | GPR151 confirm inactive | GPR119 counter inactive
Cc1sc2ncnc(NCC(C)O)c2c1C (stereo not drawn)	GPR151 ag 4.9 | GPR151 confirm inactive | GPR119 counter inactive
COc1ccccc1-c1c(C(F)(F)F)oc2cc(OC(=O)C(C)C)ccc2c1=O	none
CNC(=O)/C(C#N)=C/c1ccc(-c2nc3ccccc3s2)o1	GPR151 ag 5.5 | GPR151 confirm inactive | GPR119 counter inactive
CC(C)Oc1ccc(C2CC(=O)N(CN3CCOCC3)C2=O)cc1 (stereo not drawn)	none
O=Cc1cn(CC(=O)NCCc2ccccc2)c2ccccc12	GPR151 ag 7.0 | GPR151 confirm inactive | GPR119 counter inactive
CC[n+]1c(/C=C2\Sc3ccc(-c4ccccc4)cc3N2CCO)ccc2ccccc21	GPR151 ag 22, TEAD-YAP inh 91 | GPR151 confirm inactive | GPR119 counter inactive
Cc1cc(C(=O)Nc2cccc3nsnc23)ccc1[N+](=O)[O-]	none
Cc1cccc(N2CCN(C(=O)Cn3ncn4cccc4c3=O)CC2)c1C	none
COc1ccc2c(c1)CC(C(=O)Nc1ccc(-c3cn[nH]c3C)cc1OCCN1CCCC1)CO2 (stereo not drawn)	none
CS(=O)(=O)Nc1ccc(C(=O)Nc2ccc3ccccc3c2)cc1	none
Nc1nc(-c2cccnc2)nn1C(=O)c1ccc(Cl)cc1	none
O=C(NCC1COc2ccccc2O1)c1ccc(N2CCCCC2)c([N+](=O)[O-])c1 (stereo not drawn)	none
O=C(C[n+]1ccccc1)Nc1ccccc1C(=O)O	GPR151 ag 7.5 | GPR151 confirm inactive | GPR119 counter inactive
COCCNC(=O)c1ccc(OC)cc1	GPR151 ag 4.9 | GPR151 confirm inactive | GPR119 counter inactive
COc1cc(N=Cc2c(O)n(-c3ccccc3F)c(=S)[nH]c2=O)cc(OC)c1	GPR151 ag 5.4 | GPR151 confirm inactive | GPR119 counter inactive
Cc1nc2sccn2c1CN1CCN(CCc2ccccc2)C(CCO)C1 (stereo not drawn)	none
CCOc1ccc(N2C(=O)CC(NCCc3ccc(F)cc3)C2=O)cc1 (stereo not drawn)	none
CCn1c(=O)n(-c2ccccc2C)c(=O)c2c3c(sc21)CN(C(C)=O)CC3	GPR151 ag 9.0 | GPR151 confirm inactive | GPR119 counter inactive
CS(=O)(=O)N1CCN(C(=O)c2ccncc2)CC1	GPR151 ag 5.6 | GPR151 confirm inactive | GPR119 counter inactive
NNC(=O)c1ccc(NC(=O)C2CC2)cc1	none
COc1cccc(Cn2c(=O)n(CCCCC(=O)NC3CCCCC3)c(=O)c3ccccc32)c1	none
NC(=O)Cn1ccn(-c2cccc(Cl)c2)c(=O)c1=O	GPR151 ag 8.1 | GPR151 confirm inactive | GPR119 counter inactive
